Test results reported in PubChem BioAssay (EPA / NIEHS).
“And” between values parts separate entries of the source, which are not always exact repeats. Equal entries are not always repeated. Where a structure was tested more than once in an assay, its records may differ in their call. The source made the active and inactive calls. Rule for the calls: active = hit-call score of the fitted dose curve at least 0.9, where 1 is the maximum; inactive = score below 0.9.

assay: ATG_MRE_CIS: Attagene CIS-FACTORIAL HepG2 Assay for human Metal Responsive Element (MRE) (AID 2282954); details: HepG2 MRE cis-reporter transcription, Attagene multiplex; actives raise or lower the signal
Method: ATG_CIS is a cell-based, multiplexed-readout assay that uses HepG2, a human liver cell line, with measurements taken at 24 hours after chemical dosing in a 24-well plate.ATG_MRE_CIS is one of 52 assay component(s) measured or calculated from the ATG_CIS assay. It is designed to make measurements of mRNA induction, a form of inducible reporter, as detected with fluorescence intensity signals by Reverse transcription polymerase chain reaction (RT-PCR) and Capillary electrophoresis technology.Data from the assay component ATG_MRE_CIS was analyzed into 1 assay endpoint. This assay endpoint, ATG_MRE_CIS, was analyzed with bidirectional fitting relative to DMSO as the negative control and baseline of activity. Using a type of inducible reporter, measures of mRNA for gain or loss-of-signal activity can be used to understand the reporter gene at the transcription factor-level as they relate to the gene MTF1. Furthermore, this assay endpoint can be referred to as a primary readout, because this assay has produced multiple assay endpoints where this one serves a reporter gene function. To generalize the intended target to other relatable targets, this assay endpoint is annotated to the dna binding intended target family, where the subfamily is zinc finger.
Human liver HepG2 cells are transiently transfected with multiple reporter transcription units (MRTUs) in 6-well plates using FuGene 6 reagent (Roche; 3 ml FuGene/1 mg DNA). The MRTU constructs are regulated by a cis-regulating element (promoter). […] A major difference between the CIS and TRANS system is that in CIS activities of endogenous TFs are measured, whereas the TRANS assay evaluates changes in activities of exogenous, chimeric NR-Gal4 proteins. […] At the end of 24 hour incubation, total RNA was isolated using TriZol reagent (Invitrogen). The isolated RNA is then reverse-transcribed using oligo(dT) primer and Mo-MLV reverse transcriptase (Invitrogen) with DNAse I (Ambion) treatment for 30 min. The one-tenth of the produced cDNA was amplified by PCR using Taq DNA polymerase (Invitrogen) and two reporter sequence-specific primers. The PCR products were fluorescently labeled by primer extension with 6-arboxyfluorescein (6-FAM) 5'-labeled reporter sequence-specific primer (2 min at 95 C, 20 s at 68 C and 10 min at 72 C) and these products were digested with 5U of HpaI (New England Biolabs) for 2h at 37 C. The fragments were purified using Qiaquick PCR columns (Qiagen), analyzed on an ABI 3130xL genetic analyzer (Applied Biosystems) with peak positions identified by using a set of X-rhodamine (ROX)-labeled MapMarker1000 molecular weight standards (BioVentures). The raw capillary electrophoresis data was processed using Attagraph software (Attagene).

| Compound | outcome | AC50 |
| --- | --- | --- |
| CCc1ccc(CCOc2ccc(CC3SC(=O)NC3=O)cc2)nc1 (stereo not given) | inactive | – |
| CC(C)(C)c1cccc(C(C)(C)C)c1O | – | 158 µM (active) |
| COc1cc(CCC(=O)CC(=O)CCc2ccc(O)c(OC)c2)ccc1O | – | 76.4 µM (active) |
| CCCCCCC(=O)O | inactive | – |
| C#C[C@]1(O)CC[C@H]2[C@@H]3CCC4=CC(=O)CC[C@@H]4[C@H]3CC[C@@]21C | inactive | – |
| CC(=O)CC(C)(C)O | inactive | – |
| O=C(/C=C/c1ccc(O)cc1)CC(=O)/C=C/c1ccc(O)cc1 | – | 10.8 µM (active) |
| ClC1=C(Cl)C(Cl)(Cl)C(Cl)=C1Cl | – | 20.2 µM (active) and 6.9 µM (active) |
| CCCOC(=O)c1ccc(O)cc1 | inactive | 100 µM (active) |
| CC#C[C@]1(O)CC[C@H]2[C@@H]3CCC4=CC(=O)CCC4=C3[C@@H](c3ccc(N(C)C)cc3)C[C@@]21C | – | 21.3 µM (active) [middle of 4 runs] |
| C=C(C)C(=O)OCCC(F)(F)C(F)(F)C(F)(F)C(F)(F)C(F)(F)C(F)(F)F | inactive | – |
| CC(O)CO (stereo not given) | inactive | – |
| Cc1cc(CCN2CCN(c3nsc4ccccc34)CC2)cc2c1NC(=O)CC2(C)C | – | 13.3 µM (active) |
| CCCCCCCCCCCCCCCS(=O)(=O)Oc1ccccc1 | inactive | – |
| CC[C@H](C)[C@@H](C(=O)O)n1sc2ccccc2c1=O | inactive | – |
| CCC(=C(c1ccc(O)cc1)c1ccc(OCCN(C)C)cc1)c1ccccc1 | inactive | 7.1 µM (active) and 9.34 µM (active) |
| CCCCCCCCC(=O)O | inactive | – |
| O=C1OC2(c3ccccc31)c1cc(Br)c(O)c(Br)c1Oc1c2cc(Br)c(O)c1Br | inactive | 76.3 µM (active) |

| Compound | outcome | AC50 |
| --- | --- | --- |
| O=[N+]([O-])c1ccc(O)cc1 | inactive | – |
| CCCCOCCO | inactive | – |
| CCC(C)(C)C1CCC(O)CC1 (stereo not given) | inactive | – |
| NCC(F)(F)C(F)(F)C(F)(F)C(F)(F)C(F)(F)C(F)(F)C(F)(F)F | inactive | – |
| CCCCCCCCOC(=O)CCCCCCCCC(=O)OCCCCCCCC | inactive | – |
| C[C@@H]1C[C@H]2[C@@H]3CCC4=CC(=O)C=C[C@]4(C)[C@@]3(F)[C@@H](O)C[C@]2(C)[C@@]1(O)C(=O)COP(=O)(O)O | inactive | – |
| CC(C)(C)c1cc(C(C)(C)C)c(O)c(C(C)(C)C)c1 | – | 100 µM (active) and 36.8 µM (active) |
| CC1=C(/C=C/C(C)=C/C=C/C(C)=C/C(=O)O)C(C)(C)CCC1 | – | 39.7 µM (active) and 55 µM (active) |
| O=C(OCCOCCOC(=O)c1ccccc1)c1ccccc1 | inactive | – |
| c1ccc2c(c1)Cc1ccccc1-2 | inactive | – |
| COc1ccc([N+](=O)[O-])cc1N | inactive | – |
| Oc1cccc(O)c1 | inactive | – |
| NC(=O)N(O)[C@@H]1C=C[C@H](Oc2cccc(Oc3ccc(F)cc3)c2)C1 | – | 33 µM (active) |
| COCC(C)OCC(C)O (stereo not given) | inactive | – |
| COCC(C)O (stereo not given) | inactive | – |
| OCCC(F)(F)C(F)(F)C(F)(F)C(F)(F)C(F)(F)C(F)(F)F | inactive | 147 µM (active) |
| Cc1cc(C)c(O)c(C)c1 | inactive | – |
| O=c1c(-c2ccc(O)cc2)coc2cc(O)ccc12 | inactive | – |
